Assay results from PubChem BioAssay (EPA / NIEHS).
Several values for one entry are separate records, joined by “and”; a condition that tells them apart may be missing. Equal values may be shown once. Results filed as inconclusive are left out. Activity calls are given as the source filed them. How the source made its calls: active means hit-call score of the fitted dose curve at least 0.9, where 1 is the maximum; inconclusive means response in the unintended direction; inactive means score below 0.9.

The compounds below were run against Nuclear receptor subfamily 1 group I member 3 (Homo sapiens) (UniProt Q14994) (assay: ATG_CAR_TRANS: Attagene TRANS-FACTORIAL HepG2 Assay for human Constitutive Androstane Receptor (CAR) (AID 2282969;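 further: activators raise reporter mRNA above DMSO so AC50 marks induction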)). Details: HepG2 Attagene TRANS-FACTORIAL CAR reporter.
Nuclear receptor subfamily 1 group I member 3 (Homo sapiens), sequence (Q14994 whole entry, looked up, the tested form may be a part): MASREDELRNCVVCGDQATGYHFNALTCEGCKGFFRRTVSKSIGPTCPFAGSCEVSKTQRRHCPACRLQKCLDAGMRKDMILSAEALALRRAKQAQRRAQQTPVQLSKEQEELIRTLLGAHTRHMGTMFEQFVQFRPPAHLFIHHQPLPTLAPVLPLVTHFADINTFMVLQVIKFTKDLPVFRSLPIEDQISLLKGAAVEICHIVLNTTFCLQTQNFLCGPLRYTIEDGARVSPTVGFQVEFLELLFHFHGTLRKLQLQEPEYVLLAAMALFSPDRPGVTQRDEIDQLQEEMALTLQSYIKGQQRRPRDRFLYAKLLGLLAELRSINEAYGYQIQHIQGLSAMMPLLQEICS
Method in brief: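 HepG2 cells transiently transfected with multiplexed GAL4-UAS reporter units expressing chimeric NR-Gal4 proteins; compound exposure 24 h. Reporter mRNA measured by RT-PCR, 6-FAM labelling, HpaI digestion and capillary electrophoresis; gain-of-signal fitted against DMSO baseline.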

SMILES	outcome
COc1ccc(C#N)cc1	inactive
OCC(F)(F)C(F)(F)C(F)(F)C(F)(F)C(F)(F)C(F)(F)C(F)(F)C(F)(F)C(F)(F)C(F)(F)C(F)(F)F	inactive
Clc1ccc(Nc2nnc(Cc3ccncc3)c3ccccc23)cc1	inactive
C=CC(=O)OCCC(F)(F)C(F)(F)C(F)(F)C(F)(F)C(F)(F)C(F)(F)F	inactive
O=C(Nc1ccc(Cl)c(Cl)c1)c1cc(Cl)cc(Cl)c1O	inactive
CCOC(=O)CN[C@@H](C(=O)N1CC[C@H]1C(=O)NCc1ccc(/C(N)=N/O)cc1)C1CCCCC1	inactive
CC(=O)CC(C)C	inactive
C=COC(=O)C(C)(C)CCCCCC	inactive
Cc1cc(C(=C2C=CC(=Nc3ccc(S(=O)(=O)O)cc3)C=C2)c2ccc(Nc3ccc(S(=O)(=O)O)cc3)cc2)cc(S(=O)(=O)O)c1N	inactive
Cc1ccc(N=Nc2c(O)ccc3ccccc23)c(C)c1	inactive
CCC(C)c1ccccc1O (stereo not drawn)	inactive

The compounds below were run against Estrogen receptor (Homo sapiens) (UniProt P03372) (assay: ATG_ERa_TRANS: Attagene TRANS-FACTORIAL HepG2 Assay for human Estrogen Receptor alpha (ERa) (AID 2282970)). Details: HepG2 Attagene TRANS ERa GAL4 reporter, mRNA.
Estrogen receptor (Homo sapiens), sequence (P03372 whole entry, looked up, the tested form may be a part): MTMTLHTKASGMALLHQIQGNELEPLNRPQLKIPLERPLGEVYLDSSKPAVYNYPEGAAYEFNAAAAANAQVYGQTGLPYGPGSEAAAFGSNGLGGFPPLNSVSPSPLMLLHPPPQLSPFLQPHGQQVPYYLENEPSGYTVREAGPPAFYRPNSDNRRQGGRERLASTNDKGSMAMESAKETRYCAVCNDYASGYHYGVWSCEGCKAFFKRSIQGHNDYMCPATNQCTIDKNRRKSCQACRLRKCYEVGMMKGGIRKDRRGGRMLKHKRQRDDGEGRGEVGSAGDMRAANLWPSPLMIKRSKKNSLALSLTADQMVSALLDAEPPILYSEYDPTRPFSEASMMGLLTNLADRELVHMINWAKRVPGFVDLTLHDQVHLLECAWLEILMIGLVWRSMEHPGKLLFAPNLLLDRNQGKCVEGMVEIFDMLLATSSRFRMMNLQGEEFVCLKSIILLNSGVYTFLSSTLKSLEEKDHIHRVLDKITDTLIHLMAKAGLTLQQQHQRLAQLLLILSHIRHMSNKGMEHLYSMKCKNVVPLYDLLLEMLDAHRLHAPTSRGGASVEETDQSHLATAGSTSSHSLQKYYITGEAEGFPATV
Method in brief: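 Human liver HepG2, transient transfection of multiple GAL4-UAS reporter units; TRANS format (exogenous NR-Gal4 chimera). 24 h dosing. Readout: reporter mRNA, RT-PCR, 6-FAM primer extension, HpaI digest, capillary electrophoresis. Positive direction vs DMSO.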

SMILES	AC50	outcome
CC(C)(C)c1ccc(CCC=O)cc1	74 µM (active)	
NNc1nc(-c2ccc([N+](=O)[O-])cc2)cs1		inactive
CCCCc1ccc2ccccc2c1S(=O)(=O)O		inactive
NC(=NCCCCCCN=C(N)/N=C(\N)Nc1ccc(Cl)cc1)/N=C(\N)Nc1ccc(Cl)cc1		inactive
Nc1cc(Cl)c(-c2cc(Cl)c(N)cc2Cl)cc1Cl		inactive
FC(F)(F)N1C(F)(F)C(F)(F)OC(F)(F)C1(F)F		inactive
Cc1cc(=O)oc2cc(O)ccc12	50.6 µM (active) and 53.8 µM (active)	
CC1COCc2cc3c(cc21)C(C)(C)C(C)C3(C)C (stereo not drawn)	11.8 µM (active)	
Oc1cc2ccccc2cc1O		inactive
CCOCCOCC		inactive
CCOC=C(C(=O)OCC)C(=O)OCC		inactive
CCCCCCC(C)(C)C(=O)O	26.4 µM (active)	
COCN(COC)c1nc(N(COC)COC)nc(N(COC)COC)n1	49.3 µM (active)	
COc1cc(OC)nc(NC(=O)NS(=O)(=O)Nc2ccccc2C(=O)N(C)C)n1		inactive
CCCCCCCCC(C)=O		inactive
C=CCOCC(CO)(CO)CO		inactive
Oc1cccc2c(O)cccc12	11.1 µM (active)	
O=P(O)(O)CCC(F)(F)C(F)(F)C(F)(F)C(F)(F)C(F)(F)C(F)(F)C(F)(F)C(F)(F)F		inactive
CCCCCc1ccc(O)cc1	1.6 µM (active)	
O=C(F)C(F)(F)C(F)(F)C(F)(F)C(=O)F		inactive
COc1ccc(C#N)cc1		inactive
OCC(F)(F)C(F)(F)C(F)(F)C(F)(F)C(F)(F)C(F)(F)C(F)(F)C(F)(F)C(F)(F)C(F)(F)C(F)(F)F	62.3 µM (active)	
Clc1ccc(Nc2nnc(Cc3ccncc3)c3ccccc23)cc1		inactive
C=CC(=O)OCCC(F)(F)C(F)(F)C(F)(F)C(F)(F)C(F)(F)C(F)(F)F	12.8 µM (active)	
O=C(Nc1ccc(Cl)c(Cl)c1)c1cc(Cl)cc(Cl)c1O	6.62 µM (active)	
C=COC(=O)C(C)(C)CCCCCC	41 µM (active)	
Cc1ccc(N=Nc2c(O)ccc3ccccc23)c(C)c1	6.5 µM (active)	
